This is an account of results in PubChem BioAssay (EPA / NIEHS).

Activity calls are given as the source filed them. Rule for the calls: active = hit-call score of the fitted dose curve at least 0.9, where 1 is the maximum; inactive = score below 0.9.

What is called AC50 is the midpoint of the concentration-response curve, whichever way the signal moves.

This assay in a line: BSK_3C_uPAR: BioMAP Diversity Plus: 3C Assay for Urokinase-type plasminogen activator receptor (uPAR) Biomarker Activity (AID 2282998). Conditions: BioMAP 3C HUVEC, uPAR biomarker ELISA; actives raise or lower the signal. The essentials: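 Endothelial primary cells of human umbilical vein origin received test chemical; 24 h later uPAR was assayed by ELISA. Fitting was bidirectional, DMSO as negative control.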
Consider `CCNC(=O)NC(=O)C(C#N)=NOC`, for which the outcome was inactive. The same measure, in the same setting: with `CNC(=O)N(C)c1nnc(C(C)(C)C)s1` the entry was “inactive”.

On to `C=CCOC(=O)C(C)(C)OC(=O)c1cc(-n2c(=O)cc(C(F)(F)F)n(C)c2=O)ccc1Cl`, for which the AC50 was 2.18 µM (active). As for `O=P(O)(O)CCCl`, the outcome was inactive. On to `CCN(CC)C(=O)C(C)Oc1cccc2ccccc12` (stereo unspecified), for which the result was inactive. As to `Clc1cccc(C(Cl)(Cl)Cl)n1`, the result was inactive. With `Nc1cnn(-c2ccccc2)c(=O)c1Cl`, the result was inactive.

Consider `Cn1c(-c2ccccc2)cc(-c2ccccc2)[n+]1C`, for which the AC50 was 3.97 µM (active). `CC1(C)CON(Cc2ccccc2Cl)C1=O`: the result was inactive. On to `OC(c1ccc(Cl)cc1)(c1ccc(Cl)cc1)C(Cl)(Cl)Cl`, for which the AC50 was 29.1 µM (active).

For `COC(=O)N(C(=O)N1CO[C@@]2(C(=O)OC)Cc3cc(Cl)ccc3C2=N1)c1ccc(OC(F)(F)F)cc1`, the outcome was inactive.

With `COc1ccc(-c2ccccc2)cc1NNC(=O)OC(C)C`, the result was inactive. With `CCNP(=S)(OC)O/C(C)=C/C(=O)OC(C)C` (stereo unspecified), the outcome was inactive.

Turning to `COC(=O)c1c(C(F)F)nc(C(F)(F)F)c(C2=NCCS2)c1CC(C)C`, the AC50 was 33.4 µM (active). For the compound `CCOc1cc(C(C)(C)C)ccc1C1COC(c2c(F)cccc2F)=N1` (stereo unspecified), the AC50 was 29.7 µM (active).

With `COC(=O)NS(=O)(=O)c1ccc(N)cc1`, the result was inactive. As to `COP(=O)(OC)O/C(C)=C/C(=O)N(C)C`, the outcome was inactive.

With `Cc1ccc(N=CN(C)C=Nc2ccc(C)cc2C)c(C)c1`, the half-maximal activity concentration (AC50) was 37.6 µM (active). Take `CCSC(=O)N1CCCCCC1`: the result was inactive. Consider `COCC(C)N(C(=O)CCl)c1c(C)csc1C` (stereo unspecified), for which the outcome was inactive. As for `CCOC(=O)C(C)OC(=O)c1cc(Oc2ccc(C(F)(F)F)cc2Cl)ccc1[N+](=O)[O-]` (stereo unspecified), the AC50 is 13.3 µM (active).

With `Cc1cnc(C2=NC(C)(C(C)C)C(=O)N2)c(C(=O)O)c1` (stereo unspecified), the result was inactive. Still for that read-out and setting: with `CNC(=O)Oc1cccc2ccccc12` the entry was “inactive”; with `N#Cc1c(Cl)cccc1Cl`, “inactive”; with `CC1(C)C(C(=O)OC(C#N)c2cccc(Oc3ccccc3)c2)C1(C)C` (stereo unspecified), “inactive”. Regarding `O=C(O)c1c(Cl)ccc2cc(Cl)cnc12`, the outcome was inactive. As for `Nc1c(Cl)c(F)nc(OCC(=O)O)c1Cl`, the outcome was inactive.

For `CCCCC(O)(Cn1cncn1)c1ccc(Cl)cc1Cl` (stereo unspecified), the AC50 was 36.5 µM (active). As to `CCC(C)n1c(=O)[nH]c(C)c(Br)c1=O` (stereo unspecified), the result was inactive. Same read-out and setting: with `CN/C(=N\[N+](=O)[O-])NCc1cnc(Cl)s1` the entry was “inactive”; with `Clc1nc(Cl)nc(Nc2ccccc2Cl)n1`, “inactive”. As for `CN=C=S`, the outcome was inactive. On to `CC(C)Nc1nc(Cl)nc(NC(C)C)n1`, for which the result was inactive. On the same count and under the same terms, the entry for `O=C1C2CC=CCC2C(=O)N1SC(Cl)(Cl)Cl` (stereo unspecified) is “inactive”; for `CCOc1nc(C(Cl)(Cl)Cl)ns1` it is “inactive”. On to `CCN(CC)c1nc(C)cc(OP(=S)(OC)OC)n1`, for which the outcome was inactive.
